# Data: PubChem BioAssay (NCATS)
# Inconclusive results are not listed. A call without a number means that no potency is given here. The source made the active and inactive calls. The call rests on the fitted dose curve; in most records, active means well fitted inhibition curve with a large enough effect; inconclusive means small, poorly fitted or top-dose-only effect; inactive means flat fitted curve, though single readings scatter.
# System: TAB165
# Assay: qHTS profiling for inhibitors of Plasmodium falciparum proliferation (AID 504749); further: nearly all actives have a fitted effect of over 60% in size
# Details: P. falciparum in erythrocytes, SYBR Green DNA, 72 h; series mostly up to 28.7 µM
# In short: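 In a 72 h erythrocytic culture (37 C, humidified, 5% CO2) at 2.5% hematocrit and 0.3% starting parasitemia, compounds were tested; SYBR Green I in detergent lysis buffer stained parasite DNA overnight.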
# Potency means the concentration at half of the fitted maximal effect.
row,SMILES,Potency
1,CC(=O)c1ccc2c(c1)N(CCCN1CCN(CCO)CC1)c1ccccc1S2,11.2 µM (active)
2,CCC(=O)c1ccc2c(c1)N(CCCN1CCN(CCO)CC1)c1ccccc1S2,10 µM (active)
3,CC[C@H]1OC(=O)[C@H](C)[C@@H](O[C@H]2C[C@@](C)(OC)[C@@H](O)[C@H](C)O2)[C@H](C)[C@@H](O[C@@H]2O[C@H](C)C[C@H](N(C)C)[C@H]2O)[C@](C)(O)C[C@@H](C)CN(C)[C@H](C)[C@@H](O)[C@]1(C)O,7.94 µM (active)
4,OCC1(CO)COC(C(Cl)(Cl)Cl)OC1,inactive
5,C#C[C@]1(O)CC[C@@H]2[C@H]3CCC4=CC(=O)CC[C@H]4[C@H]3C(=C)C[C@@]21CC,inactive
6,CC(=O)Nc1c(I)c(C(=O)O)c(I)c(N(C)C(C)=O)c1I,inactive
7,CC(C)=CCC/C(C)=C/CC/C(C)=C/CC/C=C(\C)CC/C=C(\C)CCC=C(C)C,inactive
8,O=C1CCC(c2ccccc2)(C2CCN(Cc3ccccc3)CC2)C(=O)N1 (stereo not given),inactive
9,Cc1cccc(Nc2ncccc2C(=O)O)c1C,inactive
10,CCOC(=O)[C@@H](N)CS,inactive
11,O=C(O)CCC/C=C\C[C@@H]1[C@@H](/C=C/[C@@H](O)COc2cccc(C(F)(F)F)c2)[C@H](O)C[C@@H]1O,inactive
12,CCCOC(=O)c1ccccc1O,inactive
13,CCOC(=O)c1cc(-c2ccccc2)nc2ccc(C)cc12,inactive
14,Cn1cc(NC(=O)c2cc(NC(=O)c3cc(NC=O)cn3C)cn2C)cc1C(=O)NCCC(=N)N,5.01 µM (active)
15,COc1ccc2c(c1)OC(C)(C)C(c1ccccc1)C2c1ccc(OCCN2CCCC2)cc1 (stereo not given),3.16 µM (active)
